The supplement of paper PMC6555819

Assays:
Assay in all cases: PBM binding z-score (relative to random genomic background probes); higher = stronger binding; sequences stand for … in GC…GCGATTGACAGCGTAGAATGAAGG
[1] = system: FXR:RXRa (NR concentration 270 nM, RXRa partner concentration 90 nM)
Method in brief: (§1)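 The probes on custom Agilent 4×180K protein-binding microarrays were double-stranded, with 34-nt variable regions bearing direct-repeat seeds, single-nucleotide variants, half-site ablations and random human genomic background sequences. Incubation lasted 1 h with ligand-free nuclear receptor dimers in PBS pH 7.4, 2% milk, 0.02% Triton X-100, 1 mM DTT, 0.2 mg/mL BSA and 0.4 mg/ml salmon testes DNA. Antibodies against each partner (one per run) detected bound dimers, and fluorescence scans were regression-normalized. Binding z-scores take the random background probes as reference.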

[2] = system: LXRa:RXRa (NR concentration 270 nM, RXRa partner concentration 90 nM)
Method in brief: as §1

[3] = system: LXRa homodimer (NR concentration 270 nM)
Method in brief: as §1

[4] = system: LXRb:RXRa (NR concentration 270 nM, RXRa partner concentration 90 nM)
Method in brief: as §1

[5] = system: LXRb homodimer (NR concentration 270 nM)
Method in brief: as §1

[6] = system: PPARa:RXRa (NR concentration 270 nM, RXRa partner concentration 90 nM)
Method in brief: as §1

[7] = system: PPARg:RXRa (NR concentration 180 nM, RXRa partner concentration 90 nM)
Method in brief: as §1

[8] = system: PPARg:RXRa 270nM:90nM, anti-RXR (NR concentration 270 nM, RXRa partner concentration 90 nM)
Method in brief: as §1

[9] = system: PPARg:RXRa 30nM:10nM, anti-RXR (NR concentration 30 nM, RXRa partner concentration 10 nM)
Method in brief: as §1

[10] = system: PPARg:RXRa 90nM:30nM, anti-RXR (NR concentration 90 nM, RXRa partner concentration 30 nM)
Method in brief: as §1

| Sequence | PBM binding z-score [1] | PBM binding z-score [2] | PBM binding z-score [3] | PBM binding z-score [4] | PBM binding z-score [5] | PBM binding z-score [6] | PBM binding z-score [7] | PBM binding z-score [8] | PBM binding z-score [9] | PBM binding z-score [10] |
| --- | --- | --- | --- | --- | --- | --- | --- | --- | --- | --- |
| CCAGACAGGTGAAAGGTAGCTCAGTCTGGTACGC | 0.0731 | -0.0262 | -0.504 | 0.0215 | -1.1 | 2.23 | 3.22 | 4.68 | 2.78 | 4.9 |
| AGTCAAAGTTGACTAGGTAACGTAAGATTCAGCT | -0.527 | -0.187 | -0.527 | -0.137 | -0.608 | 1.41 | 2.01 | 2.7 | 0.453 | 1.91 |
| TCATATAGGTAATACAGGTGAAAGTTGGCATCTA | 1.53 | 1.59 | 0.587 | 1.49 | 0.359 | 2.79 | 3.47 | 4.06 | 4.44 | 4.48 |
| CCTCGGAGGACAGACGGTCAGAGCTGTCCGCTTT | -0.245 | -0.454 | -0.415 | -1.1 | -0.8 | -0.791 | -0.705 | -1.01 | -1.36 | -0.797 |
| ATCTCTAGGTAACCAAGTTCAGGGAATGCCGAAC | 0.126 | 0.821 | 0.817 | 0.638 | 0.621 | 1.28 | 0.946 | 1.03 | 0.158 | 0.596 |
| ATATGTAGGTTAAGGATCATTCAGGTTGGTTCGC | 0.726 | 1.25 | 0.404 | 1.18 | 0.352 | 4.46 | 8.08 | 7.41 | 6.08 | 8.34 |
| TGTCAAAGTTCAGAGGTAACGTAAGTATCCACAC | 4.53 | 4.37 | 1.55 | 2.56 | 0.204 | 4.07 | 6.27 | 6.33 | 3.46 | 6.02 |
| TCTCTGAGGACACGAAAGGTCAGAGCTCGACATC | 3.12 | 3.53 | 3.1 | 2.98 | 0.245 | 3.53 | 1.56 | 2.9 | 2.68 | 2.75 |
| CCTACTGGGCCATTCAGAGGTAATTGATCATATG | -0.331 | -0.32 | -0.381 | -0.312 | -0.992 | 0.524 | 0.262 | 0.25 | -0.481 | -0.189 |
| ATATGTACGTTACATCCGGGTCATTCAGGCTATG | 1.77 | 1.94 | 1.06 | 2.44 | 0.756 | 2.53 | 1.39 | 1.41 | 0.502 | 1.35 |
| TCACATAGGTAAAAGGTGAAAGTCGGTGTGGTAA | 1.8 | 1.56 | 0.139 | 1.69 | -0.337 | 4.37 | 5.76 | 6.66 | 5.78 | 7.03 |
| ACAGACAGGGGAGTGAAGGTAACTCAGCTGGACG | 0.0883 | 0.0557 | -0.294 | 0.312 | 0.211 | 0.211 | 0.82 | 0.301 | -0.0675 | 0.442 |
| GCTAGCATGCCATTTGGGTCACTCAATGACGGGC | 0.122 | -0.0732 | -0.46 | 0.0644 | -0.628 | 1.05 | 0.819 | 0.752 | -0.349 | 0.397 |
| TCGAGTAGGTTAGTTGGGGCATTCAGCCAACATA | 0.131 | -0.106 | -0.363 | 0.412 | -0.31 | 0.49 | -0.334 | 0.635 | 0.877 | 0.623 |
| TCTCGGAGGACACGAAAGGTCAGCGCTCGACATC | 3.42 | 4.26 | 2.8 | 3.54 | -0.162 | 3.88 | 1.58 | 3.31 | 2.59 | 2.86 |
| TCTATTAGTTAATTAGGGCAACCGAAACAGCGGA | 0.524 | 0.526 | 0.315 | 0.637 | 0.558 | 2.73 | 2.2 | 2.94 | 3.88 | 3.37 |
| CTCGAAAGGTCGTGCTCCGGTGAGTATACCAAAC | 5.22 | 3.95 | 0.167 | 3.33 | 0.24 | 4.95 | 2.82 | 4.07 | 0.826 | 2.65 |
| AGAATGTGGTTATACGTAGATCAGGGAAGAAAGT | 0.107 | 0.271 | 0.177 | 0.318 | -0.0614 | 0.259 | 0.647 | 0.356 | 0.568 | 0.428 |
| GCGACTGGGACAAAGCAGGTTACCATAAGGTTGG | -0.198 | -0.314 | -0.305 | -0.479 | -0.971 | 0.611 | 0.76 | 0.524 | -0.332 | -0.0419 |
| TCTGCTAGGTGAACGATGGTCAGCTAATCTGCTA | -0.414 | -0.432 | -0.946 | -0.499 | -1.35 | 0.449 | 0.238 | 0.769 | 1.17 | 0.916 |
| TAGCGTAGGTCATGGGCCAGTATACCACGCGAAC | 4.78 | 3.98 | 0.0742 | 2.68 | -0.458 | 4.58 | 3.92 | 4.08 | 1.41 | 2.88 |
| CGTCCCAGGTCAGAGAGGTCAGTGAATGCCGAGT | 4.31 | 4.12 | 2.6 | 3.58 | 0.209 | 3.75 | 2.21 | 2.76 | 0.0256 | 1.76 |
| CCGACTGGGCCAAAAAGGTCATTGATGCCGATAA | 3.41 | 4.25 | 2.8 | 3.93 | -0.421 | 4.53 | 2.35 | 3.47 | 0.713 | 2.22 |
| TCCATTAGTTGAAGGGCAACCGACGAGTCCGTTT | 1.27 | 1.35 | 0.397 | 1.23 | 0.255 | 1.18 | 0.134 | 2.23 | 3.64 | 3.02 |
